Results on one molecule are retold here after the supplement of paper PMC11732987, “Enantioselective OTUD7B fragment discovery through chemoproteomics screening and high-throughput optimisation” (Communications Chemistry, 2025).

A number with no mark means an inactive call.

What all share (test): log2 ratio of Biotin-Ahx-Ub-VS probe labelling (fragment/DMSO); higher = less target engagement (more negative = stronger competition), active = hit call of the paper (q ≤ 0.05, log2 ratio ≤ -1)
Common to all, as to conditions: compound concentration: 200 uM; treatment time: 3 h

One test deals with T1, OTUD6B (UniProt Q8N6M0).
T1 sequence (whole entry): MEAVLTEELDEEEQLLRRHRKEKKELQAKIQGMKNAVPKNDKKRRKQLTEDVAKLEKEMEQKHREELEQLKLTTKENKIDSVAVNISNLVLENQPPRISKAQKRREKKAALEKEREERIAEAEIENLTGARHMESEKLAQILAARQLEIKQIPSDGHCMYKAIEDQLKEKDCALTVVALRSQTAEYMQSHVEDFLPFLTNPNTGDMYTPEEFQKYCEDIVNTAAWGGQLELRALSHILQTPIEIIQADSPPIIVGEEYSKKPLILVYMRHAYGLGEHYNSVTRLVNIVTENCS
Summed up:
(§1)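 Using Biotin-Ahx-Ub-VS at 0.5 µM final for 1 h, DUBs were labelled in HEK293T lysate (495 µg per sample) that had first been treated in triplicate with fragment at 200 µM or vehicle for 3 h. NeutrAvidin enrichment, LysC and trypsin digestion and diaPASEF LC-MS/MS followed. Spectronaut label-free quantities were global-median-normalised. Values are average log2 fragment/vehicle ratios by unpaired t-test, using proteins with ≥2 unique peptides.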

A further test has as its target T2, OTUD7B (UniProt Q6GQQ9).
T2 sequence (whole entry): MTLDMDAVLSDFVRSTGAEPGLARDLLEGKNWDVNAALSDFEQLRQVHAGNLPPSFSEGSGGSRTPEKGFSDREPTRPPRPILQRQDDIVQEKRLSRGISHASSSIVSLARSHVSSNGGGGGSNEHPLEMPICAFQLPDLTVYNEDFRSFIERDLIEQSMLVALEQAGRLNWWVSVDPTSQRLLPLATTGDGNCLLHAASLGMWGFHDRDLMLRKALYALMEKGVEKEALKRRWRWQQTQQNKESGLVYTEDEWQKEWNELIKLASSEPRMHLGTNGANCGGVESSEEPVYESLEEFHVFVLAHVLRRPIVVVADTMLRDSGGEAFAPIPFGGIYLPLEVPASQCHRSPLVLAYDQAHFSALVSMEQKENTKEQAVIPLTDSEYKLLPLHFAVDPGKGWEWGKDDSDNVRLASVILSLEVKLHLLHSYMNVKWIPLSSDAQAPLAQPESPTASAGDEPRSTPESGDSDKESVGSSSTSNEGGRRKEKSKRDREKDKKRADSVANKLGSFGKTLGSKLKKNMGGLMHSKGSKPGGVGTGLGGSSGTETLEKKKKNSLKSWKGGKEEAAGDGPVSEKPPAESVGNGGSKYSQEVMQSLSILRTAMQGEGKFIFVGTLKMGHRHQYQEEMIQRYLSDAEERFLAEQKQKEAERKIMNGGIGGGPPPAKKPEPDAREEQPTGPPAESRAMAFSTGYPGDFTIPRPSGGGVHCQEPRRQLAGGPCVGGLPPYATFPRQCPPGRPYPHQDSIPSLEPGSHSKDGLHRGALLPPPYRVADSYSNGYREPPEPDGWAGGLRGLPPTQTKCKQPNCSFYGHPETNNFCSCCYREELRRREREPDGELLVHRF
Summed up:
as §1

For the next test, the target named is PRPF8 (UniProt Q6P2Q9). In a few lines: as §1
A further test concerns the target T3, PSMD7 (UniProt P51665).
T3 sequence (whole entry): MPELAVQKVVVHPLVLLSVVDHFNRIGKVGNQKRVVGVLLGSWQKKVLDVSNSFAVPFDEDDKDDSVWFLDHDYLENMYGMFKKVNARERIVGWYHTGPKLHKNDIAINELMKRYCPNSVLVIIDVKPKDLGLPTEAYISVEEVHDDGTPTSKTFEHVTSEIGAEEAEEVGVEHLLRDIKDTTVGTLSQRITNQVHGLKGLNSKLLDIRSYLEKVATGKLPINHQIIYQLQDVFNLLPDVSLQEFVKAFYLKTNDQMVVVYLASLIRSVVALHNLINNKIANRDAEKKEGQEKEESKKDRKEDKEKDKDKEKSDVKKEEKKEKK
In a few lines:
as §1

In another test the target is UCHL1 (UniProt P09936). In a few lines:
as §1

The target in the next test is T4, UCHL3 (UniProt P15374).
T4 sequence (whole entry): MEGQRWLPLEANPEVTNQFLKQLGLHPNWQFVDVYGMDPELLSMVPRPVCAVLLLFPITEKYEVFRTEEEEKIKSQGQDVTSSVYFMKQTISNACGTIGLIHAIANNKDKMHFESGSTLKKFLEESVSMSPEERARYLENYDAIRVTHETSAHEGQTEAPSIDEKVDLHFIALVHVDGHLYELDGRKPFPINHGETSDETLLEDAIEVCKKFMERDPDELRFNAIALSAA
In a few lines: as §1

Another test concerns the target T5, UCHL5 (UniProt Q9Y5K5).
T5 sequence (whole entry): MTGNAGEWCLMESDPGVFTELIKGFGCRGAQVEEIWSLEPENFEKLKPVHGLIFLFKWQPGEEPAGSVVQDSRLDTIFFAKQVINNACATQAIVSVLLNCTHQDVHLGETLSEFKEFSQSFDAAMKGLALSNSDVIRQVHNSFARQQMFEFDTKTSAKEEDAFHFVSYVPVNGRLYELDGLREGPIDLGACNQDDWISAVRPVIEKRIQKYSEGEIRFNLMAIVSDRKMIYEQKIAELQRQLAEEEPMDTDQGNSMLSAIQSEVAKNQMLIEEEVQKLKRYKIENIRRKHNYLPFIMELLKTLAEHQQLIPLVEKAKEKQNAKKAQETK
Summed up: as §1

A further test concerns the target USP10 (UniProt Q14694). Summed up: as §1
The target in a further test is T6, USP15 (UniProt Q9Y4E8).
T6 sequence (whole entry): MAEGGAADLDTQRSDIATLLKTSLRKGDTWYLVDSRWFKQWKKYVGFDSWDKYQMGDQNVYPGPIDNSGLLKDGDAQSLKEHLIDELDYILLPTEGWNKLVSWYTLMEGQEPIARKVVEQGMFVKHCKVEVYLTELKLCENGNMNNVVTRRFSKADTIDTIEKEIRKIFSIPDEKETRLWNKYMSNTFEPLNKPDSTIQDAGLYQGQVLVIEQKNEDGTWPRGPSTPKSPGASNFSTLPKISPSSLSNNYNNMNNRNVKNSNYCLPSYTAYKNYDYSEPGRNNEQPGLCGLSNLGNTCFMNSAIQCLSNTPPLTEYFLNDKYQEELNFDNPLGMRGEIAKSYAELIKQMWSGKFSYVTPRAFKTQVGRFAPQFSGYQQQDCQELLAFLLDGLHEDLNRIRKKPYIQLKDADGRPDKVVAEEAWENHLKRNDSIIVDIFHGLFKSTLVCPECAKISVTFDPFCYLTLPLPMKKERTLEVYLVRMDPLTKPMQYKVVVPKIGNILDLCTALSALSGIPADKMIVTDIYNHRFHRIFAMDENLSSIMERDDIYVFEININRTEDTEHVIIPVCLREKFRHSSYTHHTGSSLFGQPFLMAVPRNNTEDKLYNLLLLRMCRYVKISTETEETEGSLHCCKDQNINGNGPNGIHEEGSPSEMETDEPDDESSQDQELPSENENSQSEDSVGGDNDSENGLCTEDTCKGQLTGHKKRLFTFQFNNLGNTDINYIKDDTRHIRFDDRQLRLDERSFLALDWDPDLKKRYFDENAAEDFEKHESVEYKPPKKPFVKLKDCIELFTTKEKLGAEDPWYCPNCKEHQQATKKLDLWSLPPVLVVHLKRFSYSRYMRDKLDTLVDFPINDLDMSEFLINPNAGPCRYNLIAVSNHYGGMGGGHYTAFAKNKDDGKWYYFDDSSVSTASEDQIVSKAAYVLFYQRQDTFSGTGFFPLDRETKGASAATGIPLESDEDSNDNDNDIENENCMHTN
In a few lines: as §1

In the next test the target is USP16 (UniProt Q9Y5T5). Summed up: as §1
USP16, sequence (Q9Y5T5 whole entry, looked up): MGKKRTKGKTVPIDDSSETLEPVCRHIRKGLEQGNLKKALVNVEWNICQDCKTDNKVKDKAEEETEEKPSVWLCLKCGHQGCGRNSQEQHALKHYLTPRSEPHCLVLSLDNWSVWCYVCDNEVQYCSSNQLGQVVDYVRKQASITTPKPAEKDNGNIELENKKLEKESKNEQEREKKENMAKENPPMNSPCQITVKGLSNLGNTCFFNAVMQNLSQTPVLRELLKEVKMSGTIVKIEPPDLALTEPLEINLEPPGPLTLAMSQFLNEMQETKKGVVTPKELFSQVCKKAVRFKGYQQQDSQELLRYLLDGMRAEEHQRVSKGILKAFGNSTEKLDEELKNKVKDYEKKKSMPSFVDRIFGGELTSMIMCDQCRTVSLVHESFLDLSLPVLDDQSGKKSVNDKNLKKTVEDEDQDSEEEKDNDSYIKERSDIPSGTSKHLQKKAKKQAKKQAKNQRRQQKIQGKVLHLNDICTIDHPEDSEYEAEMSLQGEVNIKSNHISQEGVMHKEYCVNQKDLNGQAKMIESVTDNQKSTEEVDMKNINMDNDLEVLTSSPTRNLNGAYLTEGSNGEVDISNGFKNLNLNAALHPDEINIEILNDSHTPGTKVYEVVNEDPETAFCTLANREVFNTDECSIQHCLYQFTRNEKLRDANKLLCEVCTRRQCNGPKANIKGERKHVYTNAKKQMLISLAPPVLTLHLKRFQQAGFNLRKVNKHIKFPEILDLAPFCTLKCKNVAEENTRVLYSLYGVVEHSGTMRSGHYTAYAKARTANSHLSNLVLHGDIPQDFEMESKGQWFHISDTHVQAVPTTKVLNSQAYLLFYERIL

UCHL1, sequence (P09936 whole entry, looked up): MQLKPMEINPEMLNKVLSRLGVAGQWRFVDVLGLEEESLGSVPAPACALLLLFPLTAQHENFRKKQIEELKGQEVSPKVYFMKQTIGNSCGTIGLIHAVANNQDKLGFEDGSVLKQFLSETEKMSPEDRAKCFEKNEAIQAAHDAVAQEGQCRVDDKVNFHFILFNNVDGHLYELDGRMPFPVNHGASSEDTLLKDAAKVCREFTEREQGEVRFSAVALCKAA
USP10, sequence (Q14694 whole entry): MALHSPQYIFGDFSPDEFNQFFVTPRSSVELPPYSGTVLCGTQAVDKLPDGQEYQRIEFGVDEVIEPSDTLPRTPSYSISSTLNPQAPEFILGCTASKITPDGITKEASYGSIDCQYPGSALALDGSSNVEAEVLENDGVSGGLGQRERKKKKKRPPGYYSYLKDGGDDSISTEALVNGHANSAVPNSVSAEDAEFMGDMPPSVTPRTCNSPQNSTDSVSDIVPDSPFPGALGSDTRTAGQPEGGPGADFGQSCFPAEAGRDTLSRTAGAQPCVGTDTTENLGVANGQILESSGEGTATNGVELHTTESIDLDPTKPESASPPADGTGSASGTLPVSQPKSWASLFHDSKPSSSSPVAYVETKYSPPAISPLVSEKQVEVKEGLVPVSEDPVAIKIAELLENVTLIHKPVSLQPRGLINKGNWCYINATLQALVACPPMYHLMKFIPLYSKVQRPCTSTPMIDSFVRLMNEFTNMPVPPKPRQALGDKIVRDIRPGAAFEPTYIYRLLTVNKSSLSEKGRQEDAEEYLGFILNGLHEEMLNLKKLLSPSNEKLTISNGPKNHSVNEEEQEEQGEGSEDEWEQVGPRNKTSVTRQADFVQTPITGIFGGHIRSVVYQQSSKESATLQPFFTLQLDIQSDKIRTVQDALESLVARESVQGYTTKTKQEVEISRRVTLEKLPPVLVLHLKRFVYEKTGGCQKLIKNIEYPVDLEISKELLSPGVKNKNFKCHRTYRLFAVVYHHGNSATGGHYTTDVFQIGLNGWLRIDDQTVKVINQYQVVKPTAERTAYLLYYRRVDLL

For `CS(=O)(=O)N1CCCN(C(=O)CCl)CC1`, the “log2 ratio of Biotin-Ahx-Ub-VS probe labelling” value with OTUD6B is -0.512; with OTUD7B it was -0.631; in the test with PRPF8, -0.104; with PSMD7 it was -0.148; with UCHL1 it was -1.95 (active); in the test with UCHL3 it was 0.112. Further, the “log2 ratio of Biotin-Ahx-Ub-VS probe labelling” value with UCHL5 is -0.235; with USP10 it was -0.0225; with USP15, -0.193; with USP16 it was 0.245.
